About 2,000 (36%) of roughly 5,500 compounds were called active. Inconclusive results (about 18%) are left out. No stated cut-off is given here; in the data, active means normalized growth mostly below about 0.91 (no sharp cut-off); inconclusive means no clear call, values can overlap the other calls; inactive means mostly above about 0.92. Some of the results follow.
Assay: chemical genetic growth profiling, strain panel (AID 1159580);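 further: tested at 20 µM; growth read once vehicle control cultures reached saturation at 30 °C; 1 = growth at the plate median or of vehicle wells; lower values mean less growth of the strain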
Conditions: S. cerevisiae deletion strains, growth OD

Measured: normalized growth

CN(C)c1ccc(C(=C2C=CC(=[N+](C)C)C=C2)c2ccc(N(C)C)cc2)cc1
active: locus YJR043C, strain POL32, hits give low values 0.373 | locus YJR066W, strain TOR1, hits give low values 0.0572 | locus YKL009W, strain mrt4, hits give low values 0.538 | locus YKL068W, hits give low values 0.431 | locus YKL085W, strain MDH1 (second series), hits give low values 0.429 | locus YKL085W, strain MDH1, hits give low values 0.429 | locus YKL160W, strain elf1, hits give low values 0.44 | locus YKR001C, strain vps1, hits give low values 0.514 | locus YKR026C, strain gcn3, hits give low values 0.573 | locus YKR091W, strain srl3, hits give low values 0.536 | locus YLL001W, strain dnm1, hits give low values 0.605 | locus YLL026W, hits give low values 0.536 | locus YLL041C, strain sdh2, hits give low values 0.468 | locus YLR027C, strain aat2, hits give low values 0.449 | locus YLR058C, strain SHM2, hits give low values 0.364 | locus YLR102C, strain apc9, hits give low values 0.449 | locus YLR113W, strain HOG1, hits give low values 1.5 [resistant] | locus YLR221C, strain rsa3, hits give low values 0.457 | locus YLR258W, strain gsy2, hits give low values 0.527 | locus YLR262C, strain YPT6 (second series), hits give low values 0.65 | locus YLR268W, strain sec22, hits give low values 0.553 | locus YLR320W, strain mms22, hits give low values 0.558 | locus YLR330W, strain CHS5, hits give low values 0.355 | locus YLR342W, strain FKS1 (second series), hits give low values 0.388 | locus YLR342W, strain FKS1, hits give low values 0.499 | locus YLR370C, strain arc18, hits give low values 0.564 | locus YLR371W, strain rom2, hits give low values 0.489 | locus YLR384C, strain iki3, hits give low values 0.486 | locus YLR418C, strain cdc73, hits give low values 0.769 | locus YML016C, strain PPZ1, hits give low values 0.345 | locus YML032C, strain rad52, hits give low values 0.583 | locus YML120C, strain ndi1, hits give low values 0.554 | locus YML124C, strain tub3, hits give low values 0.48 | locus YMR058W, strain fet3, hits give low values 0.59 | locus YMR078C, strain ctf18, hits give low values 0.546 | locus YMR125W, strain sto1, hits give low values 0.617 | locus YMR129W, hits give low values 0.505 | locus YMR205C, strain PFK2, hits give low values 0.688 | locus YMR223W, strain ubp8, hits give low values 0.524 | locus YMR231W, strain pep5, hits give low values 0.558 | locus YMR307W, strain GAS1, hits give low values 0.562 | locus YNL067W, strain RPL9B, hits give low values 0.315 | locus YNL071W, strain lat1, hits give low values 0.573 | locus YNL183C, strain NPR1, hits give low values -0.00369 | locus YNL209W, strain ssb2, hits give low values 0.435 | locus YNL233W, strain BNI4, hits give low values 0.338 | locus YNL248C, strain rpa49, hits give low values 0.6 | locus YNL250W, strain rad50, hits give low values 0.597 | locus YNL271C, strain bni1, hits give low values 0.458 | locus YNL298W, strain CLA4, hits give low values 0.511 | locus YNL307C, strain MCK1, hits give low values 0.521 | locus YNL322C, strain KRE1 (second series), hits give low values 0.626 | locus YNL322C, strain KRE1, hits give low values 0.318 | locus YNR049C, strain mso1, hits give low values 0.547 | locus YNR052C, strain pop2, hits give low values 0.497 | locus YOL147C, strain pex11, hits give low values 0.501 | locus YOR001W, strain rrp6, hits give low values 0.55 | locus YOR061W, strain CKA2, hits give low values 0.335 | locus YOR069W, strain VPS5, hits give low values 0.33 | locus YOR070C, strain gyp1, hits give low values 0.466 | locus YOR080W, strain dia2, hits give low values 0.569 | locus YOR083W, strain WHI5, hits give low values 0.547 | locus YOR106W, strain vam3, hits give low values 0.505 | locus YOR136W, strain idh2, hits give low values 0.549 | locus YOR144C, strain elg1, hits give low values 0.483 | locus YOR184W, strain ser1, hits give low values 0.604 | locus YOR231W, strain MKK1, hits give low values 1.28 [resistant] | locus YOR265W, strain rbl2, hits give low values 0.469 | locus YOR270C, strain vph1, hits give low values 0.762 | locus YOR290C, strain snf2, hits give low values 0.636 | locus YOR316C, strain cot1, hits give low values 0.454 | locus YPL051W, strain arl3, hits give low values 0.488 | locus YPL055C, strain LGE1, hits give low values 0.408 | locus YPL078C, strain atp4, hits give low values 0.643 | locus YPL106C, strain sse1, hits give low values 0.77 | locus YPL240C, strain hsp82, hits give low values 0.466 | locus YPL241C, strain CIN2, hits give low values 0.316 | locus YPL256C, strain CLN2, hits give low values 1.48 [resistant] | locus YPR119W, strain clb2, hits give low values 0.472 | locus YPR141C, strain kar3, hits give low values 0.559 | locus YPR163C, strain tif3, hits give low values 0.517 | locus YPR167C, strain met16, hits give low values 0.49 | strain wtn01, hits give low values 0.535
inactive: locus YLR039C, strain RIC1, hits give low values 0.713 | locus YLR262C, strain YPT6, hits give low values 0.753 | locus YLR357W, strain rsc2, hits give low values 1.04 | locus YOL012C, strain htz1 1.5

From PubChem BioAssay AID1159580 (chemical genetic matrix, 2015)
